Our source for the outcome and Potency values is PubChem BioAssay (NCATS).

Records with an inconclusive call do not appear. A number with no mark means an inactive call. Active and inactive are the calls of the source. The call rests on the fitted dose curve; in most records, active means well fitted curve in the direction sought with a large enough effect; inconclusive means small, poorly fitted or top-dose-only effect, or another doubt; inactive means no such curve, though single readings can be large; an effect the other way counts as inactive or inconclusive.

The subject of one experiment is HACAT. Nature of the experiment: qHTS assay to identify novel small-molecules to repurpose for Merkel cell carcinoma treatment (AID 1296009). Further: nearly all actives have a fitted effect of over 60% in size. Further: potency means the concentration at half of the fitted maximal effect. The settings on record: MCC and control cell lines, CellTiter-Glo viability, 72 h; at 44.8 µM (top of the series) unless noted. A digest of the protocol: (§1)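 72 hr, 37 degree celsius; NPC 8-pt / MIPE 11-pt dose response; compound pinned in DMSO; CellTiter-Glo, 10 min RT, luminescence; normalized to no-cell and DMSO controls.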
Background: Quantitative high-throughput screening tests each substance at several concentrations.

A further experiment has as its system MCC-13. Described as above. The conditions noted are these: MCC and control cell lines, CellTiter-Glo viability, 72 h; series mostly up to 46 µM. A digest of the protocol: as §1
A general note: ATP-based viability assays read luminescence as a measure of living cells.

The subject of the next experiment is MCC-26. The experiment is described as above. The settings on record: MCC and control cell lines, CellTiter-Glo viability, 72 h; series mostly up to 46 µM. A digest of the protocol:
as §1

Another experiment relates to MKL-2. The experiment is described as above. The settings on record: MCC and control cell lines, CellTiter-Glo viability, 72 h; series mostly up to 46 µM. A digest of the protocol: as §1
A further experiment deals with NIH3T3. The description is as above. The settings on record: MCC and control cell lines, CellTiter-Glo viability, 72 h; at 44.8 µM (top of the series). A digest of the protocol: as §1
In a further experiment the test system is UISO. The experiment is described as above. The settings on record: MCC and control cell lines, CellTiter-Glo viability, 72 h; series mostly up to 46 µM. A digest of the protocol: as §1
Another experiment concerns C33A. In words: Primary qHTS to identify gynecologic anti-cancer compounds using libraries of approved drugs and bioactive compounds (AID 1345084). Further: nearly all actives have a fitted effect of over 55% in size. The settings on record: Gynecologic cancer cell panel viability, ATPlite luminescence, 48 h; series mostly up to 57.5 µM. A digest of the protocol:
(§2)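 Cells, 1,000 per well, were allowed to settle for 16 h at 37 C before compound addition. Five concentrations were tested for 48 h, and viability was read by ATPlite luminescence after 15 min at room temperature.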

A further experiment relates to CAOV3. The experiment is described as above. The settings on record: Gynecologic cancer cell panel viability, ATPlite luminescence, 48 h; series mostly up to 57.5 µM. A digest of the protocol:
as §2

In another experiment the test system is CASKI. The description is as above. The conditions noted are these: Gynecologic cancer cell panel viability, ATPlite luminescence, 48 h; series mostly up to 57.5 µM. A digest of the protocol: as §2
A further experiment deals with Es-2. The description is as above. The conditions noted are these: Gynecologic cancer cell panel viability, ATPlite luminescence, 48 h; series mostly up to 57.5 µM. A digest of the protocol: as §2
Another experiment has as its system HeLa. Described as above. The conditions noted are these: Gynecologic cancer cell panel viability, ATPlite luminescence, 48 h; series mostly up to 57.5 µM. A digest of the protocol: as §2
Experiment [1] has as its system Hek293T. Described as above. The conditions noted are these: Gynecologic cancer cell panel viability, ATPlite luminescence, 48 h, control line for the selectivity index; series mostly up to 57.5 µM. A digest of the protocol: as §2
The next experiment deals with JEG-3. Described as above. The conditions noted are these: Gynecologic cancer cell panel viability, ATPlite luminescence, 48 h; series mostly up to 57.5 µM. A digest of the protocol: as §2
The next experiment deals with OV90. Described as above. The settings on record: Gynecologic cancer cell panel viability, ATPlite luminescence, 48 h; series mostly up to 57.5 µM. A digest of the protocol:
as §2

In a further experiment the test system is PA-1. The description is as above. The settings on record: Gynecologic cancer cell panel viability, ATPlite luminescence, 48 h; series mostly up to 57.5 µM. A digest of the protocol: as §2
In a further experiment the test system is SKOV3. Described as above. The conditions noted are these: Gynecologic cancer cell panel viability, ATPlite luminescence, 48 h; series mostly up to 57.5 µM. A digest of the protocol: as §2
A further experiment deals with Tov-21-G. Described as above. The settings on record: Gynecologic cancer cell panel viability, ATPlite luminescence, 48 h; series mostly up to 57.5 µM. A digest of the protocol:
as §2

The subject of experiment [2] is HEK293T. In words: qHTS assay to identify novel small-molecules to repurpose for Merkel cell carcinoma treatment (AID 1296009). Further: nearly all actives have a fitted effect of over 60% in size. Further: potency means the concentration at half of the fitted maximal effect. The settings on record: MCC and control cell lines, CellTiter-Glo viability, 72 h; at 44.8 µM (top of the series) unless noted. A digest of the protocol:
as §1

In a further experiment the test system is MKL-1. The experiment is described as above. The settings on record: MCC and control cell lines, CellTiter-Glo viability, 72 h; series mostly up to 46 µM. A digest of the protocol:
as §1

The next experiment relates to WaGa. The experiment is described as above. The conditions noted are these: MCC and control cell lines, CellTiter-Glo viability, 72 h; series mostly up to 46 µM. A digest of the protocol:
as §1

Turning to `Cc1c[nH]c2ccccc12`, the result in the experiment with HACAT and in the experiment on NIH3T3 was inactive. Also, the Potency entry in the experiment on MCC-13, in the experiment on MCC-26, in the experiment on MKL-2, in the experiment with UISO, in the experiment on C33A and with CAOV3 was “inactive” throughout. Also, the Potency entry in the experiment on CASKI, in the experiment with Es-2, with HeLa, in the experiment with Hek293T [1], in the experiment with JEG-3 and with OV90 was “inactive” in each case. The Potency entry in the experiment with PA-1, with SKOV3 and with Tov-21-G was “inactive” throughout.

As to `COc1ccc(CN(CCN(C)C)c2ncccn2)cc1`, the call in the experiment on HEK293T [2] was inactive. In addition, the Potency result in the experiment with MCC-13, in the experiment with MCC-26, with MKL-1, in the experiment on MKL-2, in the experiment on UISO and with WaGa was “inactive” each time. Moreover, the Potency result in the experiment with C33A, in the experiment with CAOV3, with CASKI, with Es-2, with HeLa and in the experiment on Hek293T [1] was “inactive” each time. In addition, the Potency entry in the experiment with JEG-3, with OV90, in the experiment on PA-1, with SKOV3 and with Tov-21-G was “inactive” each time.

For `CCC(CC)(CC(=O)Nc1cccc(/C=C/c2nc(C3CCC3)cs2)c1)C(=O)O`, the outcome in the experiment with HACAT was inactive. Besides, the Potency entry in the experiment with MCC-13, with MCC-26, in the experiment on MKL-1, in the experiment with UISO, in the experiment on C33A and in the experiment with CASKI was “inactive” each time. Besides, the Potency entry with SKOV3 is “inactive”.

Consider `O=C(CCN1CCN2CCCC2C1)N1c2ccccc2Sc2ccc(Cl)cc21` (stereo not given), for which the outcome in the experiment with HACAT is “inactive [at 17.4 µM]”. The Potency entry with MCC-13, with MCC-26, in the experiment on MKL-1, in the experiment on UISO, in the experiment on WaGa and in the experiment with C33A was “inactive” throughout. In addition, the Potency entry in the experiment on CAOV3, with CASKI, in the experiment on Es-2, with HeLa, with Hek293T [1] and in the experiment on JEG-3 was “inactive” in each case. Besides, the Potency entry with OV90, in the experiment with PA-1, with SKOV3 and in the experiment on Tov-21-G was “inactive” each time.

Turning to `C#C[C@]1(O)CC[C@H]2[C@@H]3[C@H](C)CC4=C(CCC(=O)C4)[C@H]3CC[C@@]21C`, in the experiment on HACAT, the outcome was inactive. Further, the Potency result with MCC-13, in the experiment with MCC-26, with MKL-1, in the experiment on UISO, in the experiment on C33A and in the experiment with CAOV3 was “inactive” throughout. In addition, the Potency result in the experiment with CASKI, in the experiment on Es-2, in the experiment on HeLa, in the experiment on Hek293T [1], in the experiment on JEG-3 and with OV90 was “inactive” in each case. Moreover, the Potency entry with PA-1, with SKOV3 and in the experiment with Tov-21-G was “inactive” throughout. For the same molecule, in the experiment with WaGa, the Potency is 18.8 µM (active).

Turning to `NC(=O)n1c(O)c(C(=O)c2cccs2)c2cc(Cl)ccc21`, the call in the experiment on HACAT was inactive. For the same molecule, the Potency result with MCC-13, in the experiment with MCC-26, with MKL-1, in the experiment on MKL-2, in the experiment with C33A and in the experiment with CAOV3 was “inactive” each time. Moreover, the Potency entry in the experiment with CASKI, in the experiment on Es-2, with Hek293T [1], in the experiment on JEG-3, in the experiment with OV90 and with SKOV3 was “inactive” throughout. Besides, the Potency result with Tov-21-G is “inactive”.

As for `CCCCc1cc2ccccc2c(OCCN(C)C)n1`, the molecule was called inactive in the experiment on HACAT. The Potency result in the experiment with MCC-13, in the experiment with MKL-1, in the experiment on C33A, in the experiment on Es-2, with HeLa and with Hek293T [1] was “inactive” throughout. Also, the Potency entry with JEG-3, with PA-1 and in the experiment on Tov-21-G was “inactive” in each case. In addition, the Potency in the experiment with WaGa was 21.1 µM (active).

`CC(=C(CCOC(=O)C(C)C)SSC(CCOC(=O)C(C)C)=C(C)N(C=O)Cc1cnc(C)nc1N)N(C=O)Cc1cnc(C)nc1N`: the outcome in the experiment with HACAT and in the experiment with NIH3T3 was inactive. Moreover, the Potency result with MCC-13, in the experiment with MCC-26, with MKL-1, in the experiment on UISO, with WaGa and with C33A was “inactive” throughout. The Potency result with CAOV3, with CASKI, in the experiment on Es-2, in the experiment on HeLa, with JEG-3 and in the experiment on OV90 was “inactive” in each case. The Potency result in the experiment on PA-1, in the experiment on SKOV3 and with Tov-21-G was “inactive” each time.

As for `C[N+]1(C)CCC(=C(c2ccccc2)c2ccccc2)CC1`, the molecule was classed as inactive in the experiment on HACAT. Moreover, the Potency result in the experiment on MCC-13, in the experiment on MCC-26, in the experiment on MKL-1, in the experiment with MKL-2, in the experiment with C33A and in the experiment on CAOV3 was “inactive” in each case. For the same molecule, the Potency result in the experiment with CASKI, in the experiment on Es-2, in the experiment with HeLa, in the experiment on Hek293T [1], with JEG-3 and with OV90 was “inactive” in each case. For the same molecule, the Potency entry in the experiment with PA-1, in the experiment on SKOV3 and in the experiment on Tov-21-G was “inactive” each time.
